Drawing on PubChem BioAssay (NCATS), this text covers outcome for 36 compounds.

Results filed as inconclusive are left out. Calls of active or inactive are those of the source. Calls come from the whole dose curve. Residues, ends and D or L forms follow the SMILES beside them.

The test deals with Peroxisome proliferator-activated receptor delta (Homo sapiens) (UniProt Q03181). In words: qHTS assay for small molecule agonists of peroxisome proliferator-activated receptor delta signaling (AID 588534). The conditions noted are these: HEK293T PPARdelta-UAS-bla, beta-lactamase ratio, 18 h; series mostly up to 76.7 µM. The gist of the method: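 Cell-based beta-lactamase reporter assay run in agonist mode: cells seeded and incubated 5 hrs at 37 C, compounds added and incubated 18 hrs at 37 C. CCF4 dye fluorescence read after 2 hrs at RT; EC50 and efficacy from Hill fits.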
Peroxisome proliferator-activated receptor delta (Homo sapiens), sequence (Q03181 whole entry, looked up): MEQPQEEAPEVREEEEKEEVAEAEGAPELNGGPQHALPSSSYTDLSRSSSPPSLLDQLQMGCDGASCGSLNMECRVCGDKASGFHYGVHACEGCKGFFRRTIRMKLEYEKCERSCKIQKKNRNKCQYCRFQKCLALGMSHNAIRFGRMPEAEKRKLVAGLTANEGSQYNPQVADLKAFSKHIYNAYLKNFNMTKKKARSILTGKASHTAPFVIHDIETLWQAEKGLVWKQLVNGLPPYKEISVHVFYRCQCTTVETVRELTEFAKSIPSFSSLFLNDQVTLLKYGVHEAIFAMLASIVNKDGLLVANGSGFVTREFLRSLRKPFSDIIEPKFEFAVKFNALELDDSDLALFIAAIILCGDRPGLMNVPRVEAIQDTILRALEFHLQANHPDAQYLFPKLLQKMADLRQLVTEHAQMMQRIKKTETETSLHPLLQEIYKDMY
(qHTS replaces the single test concentration by a dilution series.)
As to `NCCNCCNCCN`, the outcome was inactive.

In the case of `CC(=O)c1ccc(S(=O)(=O)NC(=O)NC2CCCCC2)cc1`, the outcome was inactive. For `CC1CC(OC(=O)c2ccccc2O)CC(C)(C)C1` (stereo unspecified), the result was inactive. To `CC(C)(Oc1ccc(Cl)cc1)C(=O)O` belongs “inactive”. To `S=P(N1CC1)(N1CC1)N1CC1` belongs “inactive”; to `Cc1ccc(C(C)C)c(O)c1`, “inactive”; to `CCCCOC(=O)c1ccc(N)cc1`, “inactive”.

Regarding `O=C(OCc1ccccc1)c1ccccc1`, the result was inactive. As to `O=c1[nH]cnc2[nH]ncc12`, the outcome was inactive. With `CCCCOC(=O)CC(CC(=O)OCCCC)(OC(C)=O)C(=O)OCCCC` the entry was “inactive”. With `Nc1ccc(S(N)(=O)=O)cc1`, the outcome was inactive. As to `NC(=O)N1c2ccccc2C=Cc2ccccc21`, the outcome was inactive. For the compound `Cc1cc(C)nc(NS(=O)(=O)c2ccc(N)cc2)n1`, the outcome was inactive. Consider `CC(C)(C)CC(C)(C)c1ccc(O)c(-n2nc3ccccc3n2)c1`, for which the outcome was inactive. As to `Nc1ccc(C(=O)O)cc1`, the outcome was inactive. In the case of `CCCCCCCCCCCCCCCCCCO`, the result was inactive. Take `Cc1nnc(NS(=O)(=O)c2ccc(N)cc2)s1`: the result was inactive. With `COc1c2occc2cc2ccc(=O)oc12` the entry was “inactive”; with `CC12CCC(CC1)C(C)(C)O2`, “inactive”.

Turning to `Cc1ncc(CO)c(CO)c1O`, the result was inactive. As for `CCOC(=O)c1ccc(O)cc1`, the result was inactive. Consider `CC(=O)OCC(COC(C)=O)OC(C)=O`, for which the outcome was inactive. For `COc1ccc(C(=O)c2ccccc2)c(O)c1`, the result was inactive.

`NCCNCCNCCNCCN`: the outcome was inactive. For `Cc1cc(O)cc(C)c1Cl`, the outcome was inactive. For the compound `COC(=O)[C@H](Cc1ccccc1)NC(=O)[C@@H](N)CC(=O)O` (H-Asp-Phe-OMe), the outcome was inactive. To `CO/N=C(/C(=O)N[C@@H]1C(=O)N2C(C(=O)O)=C(COC(N)=O)CS[C@H]12)c1ccco1` belongs “inactive”; to `O=C(O)CCCCC(=O)O`, “inactive”. As to `NC(=O)c1cnccn1`, the result was inactive. As to `COc1ccc(O)cc1`, the outcome was inactive.

With `COc1ccc2[nH]cc(CCNC(C)=O)c2c1`, the outcome was inactive. For the compound `O=C(c1ccccc1)C(O)c1ccccc1` (stereo unspecified), the result was inactive.

For `O=C(O)Cc1cccc2ccccc12`, the result was inactive. Take `O=C(N[C@H](CO)[C@H](O)c1ccc([N+](=O)[O-])cc1)C(Cl)Cl`: the outcome was inactive. To `CCCCCCCCCCCCCCCC(=O)OC(C)C` belongs “inactive”; to `O=C(O)c1cc(=O)[nH]c(=O)[nH]1`, “inactive”.
